Compound activity (PubChem BioAssay)
Sampled rows, rich in hits. Any-hit rate of the full collection: about 2.8%.
HIF-2a block: HIF-2a reporter inhibitors, primary screen, luminescence, 786-0 RCC cells. 0.72% of 360,000 active. inhibition, % at 18.8 µM. 786-0 RCC cells HIF-2a reporter, luciferase luminescence, overnight;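 active means inhibition of the luminescence signal of 40% or more relative to plate controls, in a single-dose primary screen at 18.75 µM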
KKLEB cytotox: cytotoxicity in KKLEB CF airway cells, primary screen, cytotoxicity control for CF NF-kB inhibitor project, cell-based, uHTS, fluorescence assay plates; 0.36% of 360,000 active; activity change (cytotoxicity), % at 5 µM; KKLEB CF airway cells viability, ATPlite luminescence, overnight; active compounds read low; cells stimulated with P. aeruginosa culture filtrate; AID 602141, 2011;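 active means corrected activity change at or below -50% at 5 µM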
TRPM1 prom inh: inhibitors of MITF-dependent TRPM1 promoter reporter, primary screen, cell-based, SK-MEL-5, single point, luciferase; AID 488899, 2010; inhibition, % at 12.5 µM; 0.83% of 330,000 active; SK-MEL-5 TRPM1 promoter luciferase, 24 h;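 active means mean inhibition across replicates of 60% or more, whatever share of single replicates reaches that level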
CF NFkB inh: inhibitors of PAF-induced NF-kB signaling, primary screen, cell-based, GFP fluorescence, uHTS; AID 588850, 2011; 0.86% of 360,000 active; KKLEB NF-kB-GFP reporter, GFP fluorescence overnight; inhibition, % at 5 µM;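 active means at least 50% inhibition at 5 µM, scaled per plate between neutral and stimulator controls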;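 further: PAF is a Pseudomonas aeruginosa culture filtrate used as stimulus; plate controls were PAF-stimulated DMSO wells for no effect and unstimulated DMSO wells for full effect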
B2AR ag: beta2AR agonists driving receptor internalization, primary screen, cell-based, FAP fluorogen, flow cytometry. Am2.2-beta2AR cells. response, % (no concentration beside the values). 0.43% of 340,000 active;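 active means response above a set limit, near 3 SD of response in nonfluorescent compounds, cut at about 42% in these data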
Target sequence (P07550 whole entry, looked up): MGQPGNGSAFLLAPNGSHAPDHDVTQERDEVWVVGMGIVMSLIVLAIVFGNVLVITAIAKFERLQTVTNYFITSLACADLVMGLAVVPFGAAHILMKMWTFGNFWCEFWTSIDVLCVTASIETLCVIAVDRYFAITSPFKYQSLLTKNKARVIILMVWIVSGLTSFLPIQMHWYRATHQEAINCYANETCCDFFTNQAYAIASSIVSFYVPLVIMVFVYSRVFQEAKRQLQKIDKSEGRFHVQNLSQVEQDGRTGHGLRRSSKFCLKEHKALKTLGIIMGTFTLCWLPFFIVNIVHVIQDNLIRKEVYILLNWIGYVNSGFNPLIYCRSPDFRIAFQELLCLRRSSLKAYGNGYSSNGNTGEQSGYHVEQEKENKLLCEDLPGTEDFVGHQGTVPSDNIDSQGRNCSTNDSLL
Peg3 prom inh: Peg3 promoter-driven luciferase inhibitors, primary screen, cell-based, HeLa, luciferase luminescence. HeLa PEG-Prom luciferase reporter, overnight. inhibition, % at 20 µM. 1.7% of 360,000 active;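 active means inhibition of at least 50% at 20 µM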
Beta2AR ag CP1: beta2AR agonists via receptor internalization, confirmation, cell-based, FAP fluorogen, flow cytometry, single point, cherry pick 1; shares compounds with B2AR ag; Am2.2-beta2AR cells, FAP surface receptor; active compounds read low; percent response (surface receptor), % at 10 µM; 25% of 1,100 active;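 active means surface receptor percent response at or below 58%, roughly 3 SD from nonfluorescent compounds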
B2AR FAP counter: fluorescence artifact in beta-2AR agonist FAP counterscreen. shares compounds with B2AR ag. Am2.2 cells, FAP fluorogen flow cytometry; active compounds read low. calls only at 10 µM. 1,100 tested, under 10 active;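 active means percent response below a set limit in fluorescence channel 1 and below 50% in channel 8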
An asterisk follows results filed as active; i = inactive; nt = no result shown.

SMILES	HIF-2a block	KKLEB cytotox	TRPM1 prom inh	CF NFkB inh	B2AR ag	Peg3 prom inh	Beta2AR ag CP1	B2AR FAP counter
Cc1cc2nc(-c3ccc(F)cc3)c(CC(C)(C)C)n2c(C)c1Br	-1.8	-15.3	nt	36.4	nt	2.5	nt	nt
Cc1ccc(Cn2c(C)c(C(=O)NCC(C)C)sc2=O)cc1	0.6	15.1	nt	-16.7	nt	-2.5	nt	nt
CC(C)(C)NC(=S)NNC(=O)c1cccc(Br)c1	-297.1	4.6	-37.2	-13.5	-11.4	-168.5	113.1	i
COc1ccc(C(C)(O)c2nc(-c3ccccc3C)cs2)cc1 (stereo not drawn)	3.1	1.0	nt	16.3	nt	17.6	nt	nt
CN1CCN(c2ccc(CNC(=O)C3(C)Cc4c(-c5ccc6c(c5)OCO6)ccnc4O3)cc2)CC1 (stereo not drawn)	-4.2	5.0	nt	-28.0	nt	7.6	nt	nt
Clc1ccc(Cl)c(OCCCCNCc2ccccc2)c1	9.3	-3.1	-8.3	20.6	46.1*	23.8	113.7	i
O=C(O)c1cc(NC(=O)c2cccc(N3C(=O)c4ccccc4C3=O)c2)cc(C(=O)O)c1	2.1	4.1	10.8	-7.2	8.0	-5.7	110.2	i
Fc1cccc(/C=N/Nc2nncc3ccccc23)c1	-93.9	-39.5	-14.7	-16.3	-19.5	-104.5	nt	nt
CNCC(O)c1ccc(OC(=O)C(C)(C)C)c(OC(=O)C(C)(C)C)c1 (stereo not drawn)	-6.4	5.7	-18.9	2.6	16.4	-12.5	45.5*	i
CCOc1cc(CNCCc2ccc(S(N)(=O)=O)cc2)ccc1OCc1ccccc1	12.4	-22.0	-11.7	16.7	13.2	17.3	110.5	i
O=C(CC[C@H]1O[C@@H](n2ccc(=O)[nH]c2=O)[C@H](O)[C@@H]1O)NCCN1CCOCC1	3.6	-4.5	nt	1.5	nt	0.9	nt	nt
C#CCNC(=O)c1ccc2sc([C@H]3C[C@H](O)[C@@H](CO)O3)nc2c1	-12.7	10.4	nt	-12.2	nt	5.5	nt	nt
CC(C)NCC(O)c1cc(O)cc(O)c1 (stereo not drawn)	-9.2	-0.5	-7.5	9.5	0.1	-6.7	93.3	i
CCCCSc1nc(N)nc2c1ncn2C1OC(CO)C(O)C1O (stereo not drawn)	-48.8	2.9	nt	2.2	nt	-15.1	nt	nt
COc1cc(C(O)c2nc(-c3cccc4cccnc34)cs2)ccc1F (stereo not drawn)	-63.9	-6.4	nt	-6.7	nt	-38.6	nt	nt
CC(C)NC(=O)N(C)C[C@H]1OCc2cnnn2CCCC(=O)N([C@H](C)CO)C[C@H]1C	9.3	-5.5	nt	-1.8	nt	-8.6	nt	nt
CC(C)C[C@H]1CN(CCCC[C@H]2CNC(=O)C(=O)N2CCc2ccccc2)C(=O)C(=O)N1CCc1ccccc1	-4.9	nt	nt	nt	nt	nt	nt	nt
CCOc1ccccc1NC(=O)C(CC)Sc1nc2ccncc2[nH]1 (stereo not drawn)	9.7	6.3	12.6	-11.6	3.5	15.8	nt	nt
COc1cccc(-c2ccc(NC(=O)C3CCCN(Cc4cnn(C(C)C)c4)C3)cc2)c1 (stereo not drawn)	-37.0	-18.2	-17.5	32.9	23.4	43.3	84.5	i
O=C(c1ccccc1)N(CCO)Cc1cc2cc3c(cc2[nH]c1=O)OCCO3	8.1	9.6	16.4	-3.5	3.0	7.7	nt	nt
c1ccc(COc2ccccc2CNC2CCCC2)cc1	3.6	9.0	-3.4	-9.3	3.4	-8.5	nt	nt
Cc1cc(S(=O)(=O)N2CCOCC2)ccc1OCC(=O)Nc1ccc(F)cc1	21.8	7.8	1.8	-1.8	2.8	2.9	111.8	i
CC(C)c1ccc(C(=O)N2CCCC(c3cc(C(=O)Nc4ccccc4Cl)no3)C2)cc1 (stereo not drawn)	-16.9	11.7	nt	-21.8	nt	8.5	nt	nt
C=CCn1c(SCC(=O)Nc2ccc(-c3nc4ccc(C)cc4s3)cc2)nnc1-c1ccncc1	-190.7	4.6	-33.3	14.8	57.5*	-226.5	104.0	i
NS(=O)(=O)c1ccc(NC(=O)c2cccc(N3C(=O)c4ccccc4C3=O)c2)cc1	9.4	-5.8	-3.3	2.9	85.5*	-6.2	41.8*	i
SMILES	HIF-2a block	KKLEB cytotox	TRPM1 prom inh	CF NFkB inh	B2AR ag	Peg3 prom inh	Beta2AR ag CP1	B2AR FAP counter
Cc1ccc2ccccc2c1C(O)c1ncc(-c2cccc(C(F)(F)F)c2)[nH]1 (stereo not drawn)	-2.8	-15.5	nt	18.1	nt	25.0	nt	nt
C[C@@H]1COc2cc(N3CCN(Cc4ccccc4F)CC3)ccc2S(=O)(=O)N1	-5.3	nt	nt	nt	nt	nt	nt	nt
CC(C)(C)C1CCC(C(=O)Nc2ccccc2)CC1 (stereo not drawn)	-23.5	6.5	-11.9	-9.2	51.2*	-20.8	63.5	i
CCN(c1ccccc1)S(=O)(=O)c1ccc(Cl)c(C(=O)Nc2ccncc2)c1	23.8	-39.2	nt	25.3	nt	18.1	nt	nt
O=S(=O)(Nc1cccnc1)c1cccc(C(F)(F)F)c1	6.7	6.7	12.3	-16.6	5.8	-3.4	nt	nt
N/C(=N\S(=O)(=O)c1cccs1)c1ccccc1	8.5	-4.9	0.0	-2.4	0.4	3.0	nt	nt
Cc1cc(N2CCN(C(=O)c3ccco3)CC2)n2nc(-c3cccc(Cl)c3)cc2n1	-66.2	0.2	8.8	-13.6	42.3*	32.2	108.6	i
Cc1nc([N+](=O)[O-])c(Sc2nc3ccccc3[nH]2)n1Cc1ccccc1	22.3	-9.7	46.1	42.1	-13.7	-4.4	nt	nt
COc1ccc(CN2C(=O)C(CC(=O)NCCc3ccccn3)CC(C(=O)N3CCOCC3)=C2C)cc1 (stereo not drawn)	-0.3	0.8	nt	3.7	nt	-6.8	nt	nt
Cc1ccc(OCC(=O)NNC(=O)c2ccc(F)c(S(=O)(=O)N3CCOCC3)c2)cc1C	-2.9	-8.8	nt	-34.7	nt	-7.8	nt	nt
COc1cccc(OCc2nnc(-c3cccs3)o2)c1	-89.0	10.6	-20.5	-14.3	50.5*	-42.4	57.8*	i
O=C(c1cccc(Cl)c1)N1CCC(C(=O)N2CCN(Cc3ccccc3)CC2)CC1	2.3	-3.4	0.4	-0.3	78.9*	6.5	25.4*	i
O=C(N/N=C/c1ccccc1O)c1ccncc1	-1.4	3.7	15.5	-7.5	-5.8	17.2	nt	nt
Cc1ccc(NC(=O)C(c2ccc(Cl)cc2)N2CCOCC2)cc1 (stereo not drawn)	-6.4	1.8	12.8	2.7	47.8*	-5.0	46.5*	i
CNC(=O)/C(C#N)=C/c1cn(CC(=O)NCc2ccco2)c2ccccc12	11.3	-2.9	-4.1	2.6	-5.8	17.2	nt	nt
